Source: PubChem BioAssay AID1852 (Sanford-Burnham Center for Chemical Genomics, 2009)
About 1,100 (44%) of roughly 2,500 compounds were called active. So high a share suggests a set chosen from earlier hits. The list shows a part of the results. Values without a mark were called inactive.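 How the source made its calls: active means inhibition above 50% at 4 µM in the single-point screen; inactive means inhibition of 50% or less.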

Experiment: blockers of TNF-a NF-kB luciferase induction – cell-based, HEK293T NF-kB-Luc, luminescence, selectivity assay for NOD1/NOD2 signaling inhibitor project, primary screen (AID 1852)
Details: TNF-a induced, 14 h, at 4 µM, active compounds read high
Work on Oc1c(CN2CCN(c3ccc(F)cc3)CC2)cc(Cl)c2cccnc12 yielded an inhibition of 17.1%. With O=C(c1cc(COc2cccc3cnccc23)on1)N1CCCC(CCCO)C1 (stereo not drawn) the inhibition was 61.6% (active). CC(C)Cc1ccc(C(C)C(=O)Nc2cccnc2)cc1 (stereo not drawn) showed an inhibition of 22.5%. In the case of NC(=O)c1sc2nc3c(c(-c4cccs4)c2c1N)CCCCC3, the inhibition is reported as 90% (active). With Cc1ccc(-c2csc(NC3OC(=O)c4ccccc43)n2)cc1 (stereo not drawn) the inhibition was 74.1% (active). Work on CN(C)/C=C/C(=O)c1ccc2noc(-c3ccccc3)c2c1 yielded an inhibition of 30.4%. With CN(C)S(=O)(=O)c1cccc(NC(=O)c2ccc(COc3ccccc3)cc2)c1 the inhibition was 80.7% (active). For COCCN(C(=O)CCl)C(C(=O)NC1CCCCC1)c1ccccc1C (stereo not drawn), the inhibition was 56.7% (active). For O=C(OCn1ncc(Br)c(Br)c1=O)c1ccccc1Cl, the inhibition was 79.3% (active). CC(C)(C)c1ccc(/C=N/Nc2ccc(C(=O)O)cc2)cc1 gave an inhibition of -61%. For Cc1ccc(C(=O)N/N=C/c2ccc([N+](=O)[O-])s2)cc1, the inhibition was 66.9% (active). With Cc1ccc(CNC(=O)C2CCCN(S(=O)(=O)c3cccc4nonc34)C2)cc1 (stereo not drawn) the inhibition was 43.1%. With O=C(c1cnn(C(=O)c2ccc(O)cc2)c1)c1ccccc1O the inhibition was 9.9%. With CCC1Sc2ccc(S(=O)(=O)Nc3ccc(OC)c(OC)c3)cc2NC1=O (stereo not drawn) the inhibition was 51.8% (active). For O=C(NCc1ccccc1)c1sc(=S)n2c1[nH]c(=O)c1ccccc12, the inhibition was 73.6% (active). CC(C)c1ccc(S(=O)(=O)c2cc3cc(Br)ccc3oc2=O)cc1 gave an inhibition of 32.3%. For Cn1nc([N+](=O)[O-])nc1Sc1cccc2cccnc12, the inhibition was 31.7%. Compound Cn1c(=O)c([N+](=O)[O-])c(N2CCN(Cc3ccc4c(c3)OCO4)CC2)c2ccccc21 has an inhibition of 18.3%. For Cc1nc(Sc2nnnn2C)c2c3c(sc2n1)CCC3, the inhibition was 25.5%. With COc1ccc2c(c1OC)C(=O)OC2Nc1nc(-c2ccccc2)cs1 (stereo not drawn) the inhibition was 62.2% (active). Compound CC(=O)Nc1ccc(S(=O)(=O)NCc2nc(-c3ccccc3C)no2)cc1 has an inhibition of -15.1%. COc1ccccc1N1CCN(C(=O)c2sc3ncnc(N4CCN(c5ccccn5)CC4)c3c2C)CC1 gave an inhibition of -30.1%. CC(C)(C)OC(=O)CNC(=O)c1[nH]cnc1C(=O)NC1CCN(C(=O)OC(C)(C)C)CC1 gave an inhibition of -15.2%. Cc1c(NS(=O)(=O)c2ccc3c(c2)OCCO3)cccc1-c1nc2cccnc2s1 gave an inhibition of 48.1%. For O=C(CSc1nc2ccccc2c(=O)n1Cc1ccccc1)Nc1ccc(Br)cc1C(=O)O, the inhibition was 53.2% (active). Work on C=C(C(=O)c1ccccc1)C(C)CC(=O)c1ccccc1 (stereo not drawn) yielded an inhibition of -8.9%. In the case of COc1ccc(-c2cc(C(F)(F)F)nc(S(=O)(=O)CCCC(=O)Nc3cccc(O)c3)n2)cc1OC, the inhibition is reported as 81.5% (active). Compound CCOC(=O)c1ccc(NC(=O)c2sc3nc(N4CCOCC4)c4c(c3c2N)CCCC4)cc1 has an inhibition of -98.3%. CC(=O)c1cccc(NS(=O)(=O)c2ccc(NC(=O)N3CCCCC3)cc2)c1 showed an inhibition of 19.3%. With CCc1ccc(S(=O)(=O)/N=C2\C=C(Nc3cccc(C(=O)O)c3)C(=O)c3ccccc32)cc1 the inhibition was 107% (active). For COCCn1c(C)cc(C(=O)COc2ccc(C)nc2[N+](=O)[O-])c1C, the inhibition was 79.2% (active). CCOC(=O)c1c(C)[nH]c(C)c1C(=O)CSc1nc2ccccc2c(=O)n1-c1ccc(CC)cc1 gave an inhibition of -1.6%. Cc1ccc(S(=O)(=O)c2c(C(=O)c3ccccc3)cnc3cc4c(cc23)OCCO4)cc1 showed an inhibition of 1.5%. For Cc1nc2ccc(NS(=O)(=O)c3ccc4c(c3)OCCO4)cc2s1, the inhibition was 72.1% (active). Cc1cc(/C=N/Nc2ncnc(N)c2[N+](=O)[O-])c(C)n1-c1ccccc1 showed an inhibition of 3.7%. For C=CCN(CC=C)C(=S)NC(=O)c1ccc(-c2ccccc2)cc1, the inhibition was 104% (active). In the case of COCCn1c(=S)[nH]c2cc(C(=O)N3CCCC(C)C3)ccc2c1=O (stereo not drawn), the inhibition is reported as 94.8% (active). CCCCCCc1cc2cc(-c3nnc(-c4ccccc4OC)o3)c(=O)oc2cc1O showed an inhibition of -7.1%. For Cc1csc(SCC(=O)Nc2cccc3nsnc23)n1, the inhibition was 100% (active). Compound C/C(=N\NC(=O)c1ccc(Cl)c(Cl)c1)c1ccc(Br)s1 has an inhibition of 40.4%. With Cc1ccc(-c2onc3ccc(C(=O)/C=C/N(C)C)cc23)cc1 the inhibition was 14.5%. In the case of COc1cccc(NC(=O)CSc2nc3ccccc3c(=O)n2C)c1, the inhibition is reported as 12.1%. With O=C1C(=O)c2ccc(-c3ccccc3)cc2-c2ccccc21 the inhibition was 102% (active). With N=C1SCC(=O)N1c1ncc(Cc2ccc(F)cc2)s1 the inhibition was 109% (active). Compound CC(=O)N1CC(C)Sc2ccc(S(=O)(=O)NCc3ccc(Cl)cc3)cc21 (stereo not drawn) has an inhibition of 11.8%. CC(C)(C)c1ccc(-c2noc(CCC(=O)NCc3ccco3)n2)cc1 showed an inhibition of 44.3%. With Cc1nn(-c2cc(C(F)(F)F)ccc2Cl)c2nc(C(Cl)(Cl)Cl)[nH]c(=O)c12 the inhibition was 71.3% (active). For CNC1=C(N(C(C)=O)c2ccc(Br)cc2)C(=O)c2ccccc2C1=O, the inhibition was 98.3% (active).
